# Compounds without any hit were thinned out: in the full panel of roughly 79,000, 15% have a hit. Values without a mark were called inactive. Activity calls are given as the source filed them. Cut-off read from the data, not from the text of the source: active = growth inhibition above about 70%; inactive = the rest.
# Key:
# [1] = NCI Yeast Anticancer Drug Screen. Data for the rad50 strain (AID 155);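 note: 0% = growth of vehicle-only cultures of the same strain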; conditions: S. cerevisiae rad50 strain growth inhibition; at 50.0 µM; hits give high values
# How it was run: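 Growth of the mutant yeast was measured after compound exposure and referenced to vehicle-treated cultures.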
# [2] = NCI Yeast Anticancer Drug Screen. Data for the mec2-1 strain (AID 157); conditions: S. cerevisiae mec2-1 strain, at 50.0 µM, hits give high values
# How it was run: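 Cells of the genetically defined mec2-1 yeast strain are incubated with test compound. Inhibition of growth is calculated against vehicle-treated controls.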
# [3] = NCI Yeast Anticancer Drug Screen. Data for the sgs1 mgt1 strain (AID 161);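 note: 0% = growth of cultures given vehicle only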; conditions: S. cerevisiae sgs1 mgt1 strain, at 50.0 µM, hits give high values
# How it was run: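 Genetically altered yeast, compound exposure, growth inhibition relative to vehicle.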
# [4] = NCI Yeast Anticancer Drug Screen. Data for the cln2 rad14 strain (AID 165);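 note: 0% = growth equal to vehicle treated cultures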; conditions: S. cerevisiae cln2 rad14 strain, at 50.0 µM, hits give high values
# How it was run: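 The screen exposed genetically defined yeast (cln2 rad14) to test compounds and scored growth inhibition relative to vehicle-treated controls.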
# [5] = NCI Yeast Anticancer Drug Screen. Data for the bub3 strain (AID 167); conditions: S. cerevisiae bub3 mutant strain, at 50.0 µM, hits give high values
# How it was run: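 Whole-cell yeast assay. The mutant strain was incubated with compounds, and growth inhibition was determined by comparison with vehicle-treated cells.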
# [6] = NCI Yeast Anticancer Drug Screen. Data for the mlh1 rad18 strain (AID 175); conditions: S. cerevisiae mlh1 rad18 strain growth inhibition; at 50.0 µM; hits give high values
# How it was run: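 Compound-treated yeast growth, normalised to vehicle controls. Strain bears defined DNA repair mutations.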
SMILES,growth inhibition [1],growth inhibition [2],growth inhibition [3],growth inhibition [4],growth inhibition [5],growth inhibition [6]
O=C1c2c(/C=C/c3ccc(Cl)c(Cl)c3)nc3ccccc3c2C(=O)N1CCN1CCCCC1,89.3% (active),50.6%,83.2% (active),17.9%,18.4%,79.3% (active)
Cc1cc(C)c(NC(=O)c2cc(C(=O)O)c(C(=O)Nc3c(C)cc(C)cc3C)cc2C(=O)O)c(C)c1,8.7%,2.5%,-15.6%,-7.1%,2.5%,-1.55%
CC(C)N(C(=O)C12C3C4C1(I)C1C2C3(I)C41C(=O)N(C(C)C)C(C)C)C(C)C (stereo unspecified),-9.55%,23.1%,25.9%,18.6%,-0.25%,-12.2%
Brc1ccc(C2NC(c3ccccc3)c3c(ccc4ccccc34)O2)cc1 (stereo unspecified),90% (active),77.7% (active),90.9% (active),61.2%,52.3%,86.4% (active)
COC(=O)OC/C=C\COC(=O)OC,5.8%,-4.05%,-13.6%,-11.4%,4.55%,13.6%
Cc1ccc(S(=O)(=O)N(c2cc(C)ccc2C)c2ccccc2N)cc1,58.6%,50.9%,41.8%,49.9%,20.9%,25.2%
Cn1nc(C(=O)NN)c(=O)[nH]c1=O,10.9%,-6.75%,0.8%,-20.6%,6.6%,16.9%
CCOC(=O)C(C)c1nc2cc(F)c(F)cc2[nH]c1=O (stereo unspecified),-5.45%,26.5%,9%,2.6%,4.1%,-19.4%
COc1cccc(C2ON=C(c3ccccc3)N2C23CC4CC(CC(C4)C2)C3)c1 (stereo unspecified),8.5%,-3.4%,-34.2%,-6.7%,10.1%,14.9%
CC(C)/C(Cl)=N/OC(=O)Nc1ccc(Cl)c(Cl)c1,85.5% (active),90.8% (active),92.3% (active),84.8% (active),88.9% (active),82.8% (active)
CCCCNC(=S)C(=S)NCCCC,10.7%,-0.3%,0.05%,26.9%,17.4%,-11.2%
CCCCCc1cc(C(=O)NN)c2ccccc2n1,-29.7%,-25%,-12.6%,-15.8%,33.1%,-12.8%
NNC(=O)C(=O)Nc1nccs1,0.65%,0.85%,2.05%,6.95%,-5.3%,-4.6%
CCOC(=O)Cc1nc2ccc3c(c2[nH]c1=O)C(=O)c1ccccc1C3=O,34.7%,30.1%,17.1%,29.4%,33.2%,67.8%
Brc1ccccc1N=Nc1ccccc1Br,-13.6%,3.95%,0.6%,-18.6%,-8.5%,-20.5%
COCC1(c2ccccc2)NC(=O)N(C)C1=O (stereo unspecified),-3.05%,-2.15%,-1.35%,-9.15%,-7.35%,-2%
N#CCc1ccccc1S(=O)(=O)O,13.3%,-0.75%,-3.45%,-9.75%,5.05%,0.25%
CC(=O)Nc1ccc(C2SCc3nc4ccccc4n32)cc1 (stereo unspecified),-21.5%,-11.1%,-32.5%,-34.2%,-24.9%,-48.8%
COc1ccc(C2C(N)=NCC2c2ccccn2)cc1 (stereo unspecified),-21.9%,-17.6%,-12.4%,16.1%,-9.55%,-12.3%
COC(=O)CCCC(Sc1ccccc1)C(=O)OC (stereo unspecified),3.7%,0.6%,15.7%,-7.4%,7.85%,6.75%
CCc1nc(N)nc(N)c1-c1ccc2nnn(O)c2c1,-11.8%,-7.45%,-4.8%,-40%,0%,-3.1%

SMILES,growth inhibition [1],growth inhibition [2],growth inhibition [3],growth inhibition [4],growth inhibition [5],growth inhibition [6]
Nc1nc(Cl)nc(Cl)c1N,-21.9%,7.1%,-17.3%,-23.4%,-8.95%,-2.95%
CCOCC(Cl)C(OCC)OCC (stereo unspecified),0.45%,6.5%,-5.4%,-20.1%,2.85%,-1.1%
C#CCN(Cc1ccc2nc(-c3ccccc3)c(Cl)nc2c1)c1ccc(Cl)c(Cl)c1,-15.2%,-6.4%,-2.25%,-37.5%,-16.4%,-18.2%
CC(=O)O/C(C)=C/C(C)C,2.65%,-5.35%,9%,-3.15%,2.1%,-8.95%
CC(C)CC(NC(c1ccccc1)P(=O)(O)O)C(=O)O (stereo unspecified),-4.15%,-13.2%,-22.1%,-9%,-8.3%,-27.1%
CC(O)C(=O)N(CCO)CCO (stereo unspecified),-5.4%,-21.9%,-13.4%,-35.8%,3.5%,10.3%
CN/N=C(\C)CC(=O)Nc1cccc(Cl)c1C,-13.7%,-17.6%,-1.15%,17.2%,-15%,1.9%
CC1CC(C)c2ccccc21 (stereo unspecified),42.3%,27.4%,17.8%,39.3%,0.3%,2.4%
COC(=O)C(CC(=O)[C@H]1CC[C@H]2[C@@H]3CC=C4C[C@@H](OC(C)=O)CC[C@]4(C)[C@H]3CC[C@]12C)OC(C)=O (stereo partly specified),18.7%,-6.2%,26.7%,28.9%,-1.75%,8.7%
CC1OC(C)(CCc2ccccc2)OC1C (stereo unspecified),0.4%,-46.8%,11.7%,-12.2%,-21.6%,-8%
CCCCCCCCCc1cc(-c2ccc(C=O)s2)sc1-c1ccc(C=O)s1,8.8%,-4.5%,-8.8%,-3.6%,-12.9%,0.4%
Cc1ccccc1OCC(O)CO (stereo unspecified),4.2%,-5.9%,-8.7%,22.2%,-23.4%,-13.6%
C=CCOc1cc(=O)[nH]c2ccccc12,-14.1%,-4.4%,-0.9%,-51.1%,-0.45%,2.9%
Cc1cc(S(=O)(=O)Nc2nc3ccccc3[nH]2)c(S)cc1Cl,19.9%,13.2%,23.9%,23.4%,5.55%,40.6%
Cc1ccc(/C=N/NC(=O)c2ccccc2NC(=O)c2ccccc2)cc1,57.4%,80.6% (active),85.4% (active),62%,70.8% (active),69.8%
CN(C)c1ccccc1C(=O)N/N=C/c1ccc(F)cc1,-4.7%,-31.3%,-6.55%,-13.8%,-14.9%,-6%
COc1cc([C@@H]2C3C(=O)c4ccccc4C3[C@@H](c3cc(OC)c(OC)c(OC)c3)C23Cc2ccccc2C3=O)cc(OC)c1OC (stereo partly specified),-6.5%,-0.95%,-11.2%,4.55%,23.4%,16%
O=S(=O)(NOCCCCONS(=O)(=O)c1ccccc1)c1ccccc1,27.6%,17.6%,11.2%,92.1% (active),26.3%,-6.15%
CN(C)CCCNC(=O)Nc1ccc(Cl)cc1,8.15%,8.15%,0.15%,11.8%,-0.35%,12.8%
CCC(O)C(C)[N+](=O)[O-] (stereo unspecified),28%,-1.85%,7.45%,6%,1.75%,3.75%

# Source: PubChem BioAssay (NCI)
